Insulin prom inh: TRM-6 insulin promoter activity inhibition; TRM-6 cells (human fetal islet line), insulin promoter-eGFP reporter, imaging; reporter expression induced with tamoxifen; inhibition, % at 2 µM; AID 1273; 130,000 tested, 0.9% active;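 active = inhibition above the mean plus 3 SD, with well images judged a real hit on visual review, cut at about 60% in these data, passing the limit was not always enough; inconclusive = inhibition over the cutoff but images rejected on review; inactive = inhibition not above the cutoff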
WT yeast gro inh: growth inhibition of WT yeast, mitochondrial fusion screen; mitochondrial fusion phenotypic screen, WT strain; inhibition, % at 10 µM; 190,000 tested, 2.1% active; AID 1362; in the data active = inhibition above about 58%; tested in S. cerevisiae
Insulin prom up: MIN6 insulin promoter up-regulation; MIN6 insulin promoter-GFP reporter, high-content imaging; stronger effect = higher value; z-score at 5 µM; 190,000 tested, 0.3% active; AID 1625;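 active = z-score above 3 at 5 µM with at least 500 cells counted in the well; inconclusive = wells under 500 cells, flagged as cytotoxic or low count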
L major viab: reduces viability of Leishmania major promastigotes; inhibition, % at 10 µM; resazurin fluorescence viability; 200,000 tested, 9% active; in the data active = inhibition above about 50%;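 also: promastigotes grown with compound for 44 hours at 28 °C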
KCC2 mod: modulates chloride dependent transport by human KCC2. 190,000 tested, 2.2% active. KCC2 cells, thallium flux FluoZin-2 fluorescence. B-score of Tl+ flux slope (higher = more flux/activation; lower = inhibition) at 10 µM. AID 1456;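 active = thallium flux slope and its plate-corrected score both differing from the plate sample mean at a set confidence after two filtering rounds, in either direction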;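 also: slope of fluorescence scaled to starting intensity during 10 to 20 s after thallium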
ROMK mod: human ROMK K+ channel modulation, primary screen; P48048; Tet-inducible ROMK, thallium flux fluorescence; actives lie on both sides; B-score at 10 µM; 130,000 tested, 2% active; AID 1918;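 active = signal ratio slope over the read window, or its plate-corrected B-score, at least 3 SD from the plate mean, either direction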;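 also: B-score of the F/F0 ratio slope over 7 to 12 s after thallium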
Target sequence (P48048 whole entry, looked up): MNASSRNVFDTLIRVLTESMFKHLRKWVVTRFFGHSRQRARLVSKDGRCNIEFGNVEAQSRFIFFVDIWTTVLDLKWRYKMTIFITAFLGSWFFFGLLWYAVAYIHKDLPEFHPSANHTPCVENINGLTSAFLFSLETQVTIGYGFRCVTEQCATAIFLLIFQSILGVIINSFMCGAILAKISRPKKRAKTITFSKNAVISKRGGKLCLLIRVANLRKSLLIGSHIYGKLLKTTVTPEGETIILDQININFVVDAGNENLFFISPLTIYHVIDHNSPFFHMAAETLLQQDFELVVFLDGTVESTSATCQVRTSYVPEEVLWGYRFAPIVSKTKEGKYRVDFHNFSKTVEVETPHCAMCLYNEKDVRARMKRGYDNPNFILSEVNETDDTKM
L major 1uM: inhibitors of Leishmania major promastigote growth, repeat at 1 uM. shares compounds with L major viab. 1,100 tested, 13% active. inhibition, % at 1 µM. L. major promastigote growth, resazurin fluorescence, 48 h;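 active = inhibition above about 50% in both repeat tests, limit read from the data; inconclusive = one repeat under the set limit, the other over it; inactive = both repeats under the set limit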
KCC2 secondary: confirmation of human KCC2 transport modulators. 3,700 tested, 15% active. shares compounds with KCC2 mod. normalised thallium flux (F/F0 slope) at 10 µM. AID 1713. HEK293-KCC2, thallium flux, FluoZin2 fluorescence; stronger effect = higher value;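 active = thallium flux slope above the same plate's solvent-only control mean plus 3 SD; inconclusive = the two replicate wells disagree; inactive = no significant difference from solvent-only control wells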
KCC2 bumet counter: bumetanide-insensitive thallium flux in KCC2 cells with ouabain, counter-screen; shares compounds with KCC2 mod; HEK293-KCC2 + bumetanide/ouabain, thallium flux FluoZin2; stronger effect = higher value; normalized thallium flux at 10 µM; 3,700 tested, 49% active; AID 1714;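 active = thallium entry rate above the same plate's blocked-transporter control wells by more than 3 SD; inconclusive = the two repeat wells disagree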;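 also: raw slope of fluorescence over initial fluorescence between 10 and 20 s after thallium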
KCC2 secondary2: confirmation of human KCC2 transport modulators. shares compounds with KCC2 mod. HEK293-KCC2, thallium flux FluoZin2 fluorescence; actives lie on both sides; F/F0 rise rate, 10–20 s post-thallium. normalized thallium flux at 10 µM. 3,700 tested, 23% active;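 active = thallium flux slope more than 3 SD above or below the plate's solvent-only control mean, mostly below; inconclusive = the two repeat wells disagreed; inactive = no significant shift from solvent-only controls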;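 also: raw slope with 0.1% DMSO as baseline and bumetanide as block control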
HEK293 Tl flux: parental HEK flux effect, counter-screen | thallium flux rate (normalised fluorescence) at 10 µM | shares compounds with KCC2 mod | HEK293 parental cells, thallium flux FluoZin2, ouabain; baseline-ratio fluorescence slope, 10–20 s after thallium | 3,700 tested, 46% active | AID 1716;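 active = thallium flux rate significantly above the same plate's solvent-only control wells, beyond their mean plus 3 SD; inconclusive = the two replicate wells gave conflicting results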
KCC2 ouabain: KCC2 (human) modulation, ouabain retest. shares compounds with KCC2 mod. HEK293-KCC2, thallium flux FluoZin2 fluorescence; bidirectional: low = inhibitor, high = activator. raw Tl+ flux slope (below DMSO = inhibition, above = activation) at 10 µM. AID 1717. 3,700 tested, 48% active;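 active = thallium flux slope beyond 3 SD from same-plate DMSO control mean in most replicates, usually higher, sometimes lower; inconclusive = repeat tests gave conflicting results; inactive = no significant difference from controls in most replicates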;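 also: slope of initial-normalized fluorescence between seconds 10 and 20 after thallium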
HEK293 Tl flux2: counter-screen for KCC2 modulators: effect in parental HEK293 cells. 3,700 tested, 33% active. thallium flux FluoZin-2 fluorescence slope. AID 1718. shares compounds with KCC2 mod. thallium flux slope at 10 µM;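 active = thallium flux slope above the same plate's solvent-control mean plus 3 SD in both duplicate wells; inconclusive = duplicate wells that disagreed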;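 also: run without ouabain in cells lacking the KCC2 cotransporter; slope of fluorescence scaled to its starting value between 10 and 20 s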
ROMK hit retest: retested hit modulating human ROMK potassium channel. shares compounds with ROMK mod. AID 1917. normalized thallium flux (F/F0 slope) at 10 µM. 3,000 tested, 54% active. ROMK thallium flux, fluorescence ratio; stronger effect = lower value;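 active = Flux at 10 µM at least 3 SD below or above vehicle control mean in one or both replicates; inconclusive = no clear call, values can overlap the other calls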
* hit, by the source's call. Compounds with a hit are over-represented: about 12% of the library has one in this group of screens.

How did CCCCCSc1nnc(-c2cc(Br)ccc2N)c(=O)[nH]1 do in these assays?
Insulin prom inh: 0; WT yeast gro inh: -14; Insulin prom up: 0.68; L major viab: 2; ROMK mod: -2.1; KCC2 secondary: 0.0074; KCC2 bumet counter: inconclusive; KCC2 secondary2: 0.032; HEK293 Tl flux: inconclusive; KCC2 ouabain: inconclusive; HEK293 Tl flux2: 0.01

What do the screens show for `O=C(O)CSc1ncnc2sc3c(c12)CCC3`?
Insulin prom inh: 10; WT yeast gro inh: 18; Insulin prom up: 0.07; L major viab: -7; KCC2 mod: 7.8*; KCC2 secondary: 0.016*; KCC2 bumet counter: 0.035*; KCC2 secondary2: 0.031; HEK293 Tl flux: 0.016*; KCC2 ouabain: 0.037*; HEK293 Tl flux2: 0.012*

Results for Oc1csc(Cc2nc(-c3ccc4ccccc4c3)cs2)n1 ?
WT yeast gro inh: 77; Insulin prom up: -0.36; L major viab: 2; ROMK mod: 0.15; KCC2 secondary: 0.016; KCC2 bumet counter: inconclusive; KCC2 secondary2: 0.027; HEK293 Tl flux: 0.0073; KCC2 ouabain: 0.016; HEK293 Tl flux2: 0.01

How did Cc1ccc(-c2nc(CSCC(=O)NCCN3CCN(Cc4ccccc4)CC3)c(C)o2)cc1 do in these assays?
WT yeast gro inh: -11; Insulin prom up: -0.57; L major viab: 52*; KCC2 mod: -0.19; ROMK mod: -3.7*; L major 1uM: -26; ROMK hit retest: inconclusive

What do the screens show for `CCN(CC)CCNC(=O)c1[nH]c2ccc(OCc3ccccc3)cc2c1C`?
Insulin prom inh: -62; WT yeast gro inh: 15; Insulin prom up: 0.58; L major viab: 100*; ROMK mod: -5*; L major 1uM: -17; ROMK hit retest: 0.063*

What do the screens show for `O=C(O)CNc1nc(-c2ccccc2)nc2c1oc1ccccc12`?
Insulin prom up: 0.15; ROMK mod: 0.88; KCC2 secondary: 0.0066; KCC2 bumet counter: 0.0053; KCC2 secondary2: 0.029; HEK293 Tl flux: 0.0077; KCC2 ouabain: 0.019; HEK293 Tl flux2: 0.01

Results for CCOC(=O)C(=Cc1cc(=O)c(OC)co1)C(=O)OCC ?
Insulin prom inh: -7; WT yeast gro inh: 17; Insulin prom up: inconclusive; L major viab: 100*; KCC2 mod: 0.87; ROMK mod: -4.1*; L major 1uM: 101*; ROMK hit retest: 0.048*

How did COc1ccccc1C(=O)N(CCN(C)C)c1nc2cc(C)cc(C)c2s1 do in these assays?
Insulin prom inh: 0; WT yeast gro inh: 13; Insulin prom up: -0.07; L major viab: 36; KCC2 mod: -1.7; ROMK mod: -0.21

Results for Cc1cc(/C=C2\Sc3ccccc3N2C)cc(C)[n+]1CC1CCCO1 (stereo not given) ?
WT yeast gro inh: 63; Insulin prom up: inconclusive; L major viab: 101*; KCC2 mod: inactive; ROMK mod: -4.8*; L major 1uM: 101*; ROMK hit retest: 0.028*

Results for COc1ccc(C(=O)CCN2CCN(c3ccccc3F)CC2)cc1 ?
Insulin prom inh: -26; WT yeast gro inh: 2; Insulin prom up: 1.1; L major viab: 79*; KCC2 mod: -1.3; ROMK mod: -10*; L major 1uM: 1; ROMK hit retest: 0.077

Results for CCc1cc2c(nc1CC)CCN(CC/C(C)=N/OC[C@H]1O[C@H](c3ccccc3)C=C[C@@H]1Oc1ccc(OC)cc1)C2 ?
Insulin prom inh: -124; WT yeast gro inh: 39; Insulin prom up: -0.19; L major viab: 67*; KCC2 mod: -0.29; ROMK mod: -4.7*; L major 1uM: -4; ROMK hit retest: 0.054*

What do the screens show for `Clc1ccc(OCc2nnc(-c3ccccc3Br)o2)cc1`?
WT yeast gro inh: 36; Insulin prom up: 0.69; L major viab: -8

How did Cc1ccccc1-n1sc2cc(F)ccc2c1=O do in these assays?
Insulin prom inh: -124; WT yeast gro inh: 96; Insulin prom up: 1.6; L major viab: 80*; KCC2 mod: 1.4; ROMK mod: -4.7*; L major 1uM: -21; ROMK hit retest: 0.057*

Results for Cc1ccc(C(C[N+](=O)[O-])n2nc(C)cc2C)cc1 (stereo not given) ?
Insulin prom inh: 18; WT yeast gro inh: -12; Insulin prom up: -0.24; L major viab: 100*; KCC2 mod: -1.7; ROMK mod: -2.4; L major 1uM: 36; ROMK hit retest: 0.059*

How did COc1cccc(CNc2cccc(C(F)(F)F)c2)c1O do in these assays?
WT yeast gro inh: 51; Insulin prom up: -0.68; L major viab: 7; KCC2 mod: 1.2; ROMK mod: 0.33

What do the screens show for `CCC(C)C(NC(=O)c1ccc(Cl)cc1Cl)C(=O)O` (stereo not given)?
Insulin prom inh: 50; WT yeast gro inh: -2; Insulin prom up: 0.64; L major viab: -8; KCC2 mod: 0.0037; ROMK mod: -0.0028

What do the screens show for `Cc1nnc(SCc2nc3ccccc3s2)n1N`?
WT yeast gro inh: 0; Insulin prom up: -0.07; L major viab: -8; KCC2 mod: -0.16; ROMK mod: -0.68

How did CCCCCn1c(=N)n(CC(O)COc2ccccc2OC)c2ccccc21 (stereo not given) do in these assays?
WT yeast gro inh: 5; Insulin prom up: -1; L major viab: 83*; KCC2 mod: 0.41; L major 1uM: 6; ROMK hit retest: 0.048*

What do the screens show for `COc1cccc(OC)c1C(=O)Nc1nc(COc2ccccc2)cs1`?
WT yeast gro inh: -18; Insulin prom up: -0.34; L major viab: -5; KCC2 mod: 0.18; ROMK mod: 0.67
